Results reported in PubChem BioAssay (Tox21).
Unmarked numbers belong to inactive results. Records with an inconclusive call do not appear. Entries that show only a call come without a potency. Active and inactive are the calls of the source. Unless noted, the call rests on the fitted dose curve; in most records, active means well fitted curve in the direction sought with a large enough effect in the repeat runs; inconclusive means weak or mixed curves; inactive means no such curve, though single readings can be large; an effect the other way counts as inactive or inconclusive.

Key:
[1] = qHTS assay for small molecule agonists of the p53 signaling pathway (AID 651631; calls by dose curve; further: nearly all actives have a fitted effect of over 15% in size; further: potency means the concentration at half of the fitted maximal effect)
Method in brief: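 HCT-116 p53RE-bla reporter line, 16 h compound treatment at 37 °C, then fluorescence after 2 h with B/G FRET substrate.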

[2] = qHTS assay for small molecule agonists of the p53 signaling pathway - cell viability (AID 651633; calls by dose curve;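 further: p53RE-bla HCT reporter cells with a stable beta-lactamase p53 reporter; series mostly up to about 83 µM; nearly all actives have a fitted effect of over 30% in size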)
Method in brief: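 p53RE-bla cells were treated with compound for 16 hours at 37 C. Cytotoxicity was then measured as CellTiter-Glo luminescence after 30 min at room temperature.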

[3] = qHTS assay for small molecule disruptors of the mitochondrial membrane potential - cell viability (AID 720634; calls by dose curve;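 further: human HepG2 liver cancer cells; series mostly up to about 83 µM; nearly all actives have a fitted effect of over 20% in size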)
Method in brief: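 Luminescence from CellTiter-Glo (ATP content) gave viability in HepG2 cells, read in the same wells as the MMP dye assay after 1 hr compound exposure at 37 C.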

[4] = qHTS assay for small molecule disruptors of the mitochondrial membrane potential (AID 720635)
Method in brief: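 HepG2 cells exposed to compound 1 hr at 37C, then Mito-MPS dye 30 min. Ratio read of aggregate (540/590 nm) versus monomer (490/535 nm) fluorescence.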

[5] = qHTS assay to test for compound auto fluorescence at 590 nm (red) in HepG2 cells (AID 720674)
Method in brief: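 Fluorescence at 590 nm emission following 540 nm excitation was recorded from HepG2 wells one hour after compound transfer, with DMSO-only wells as vehicle and Rose Bengal sodium equivalency as the scale.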

[6] = qHTS assay to test for compound auto fluorescence at 460 nm (blue) in HEK293 cells (AID 720678)
Method in brief: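 Intrinsic compound fluorescence is recorded in live HEK293 cultures after overnight incubation at 37C, 5% CO2, using excitation 405 nm and emission 460 nm. Values are referenced to triamterene.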

[7] = qHTS assay to test for compound auto fluorescence at 590 nm (red) in HEK293 cells (AID 720679)
Method in brief: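 Red autofluorescence, HEK293 cells: 2,000 cells/well; attach 4-5 hr 37C; add 23 nL cpd or DMSO; incubate o/n 37C 5% CO2; read Ex540/Em590; Rose Bengal sodium reference.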

[8] = qHTS assay to test for compound auto fluorescence at 535 nm (green) in HEK293 cells (AID 720680)
[9] = qHTS assay to test for compound auto fluorescence at 460 nm (blue) in HEK293 cell free culture (AID 720681)
Method in brief: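 Compounds were added to cell-free DMEM with 10% FBS and fluorescence read directly. The blue channel used 405 nm excitation and 460 nm emission, with triamterene as the reference fluorophore.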

[10] = qHTS assay to test for compound auto fluorescence at 535 nm (green) in HEK293 cell free culture (AID 720682)
Method in brief: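 Steps: dispense DMEM/10% FBS into empty wells; pin in compound or DMSO; measure fluorescence at 485/535 nm. Values are fluorescein equivalents.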

[11] = qHTS assay to test for compound auto fluorescence at 590 nm (red) in HEK293 cell free culture (AID 720683)
Method in brief: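 Cell-free wells of DMEM with 10% FBS received compound, and intrinsic fluorescence was read at excitation/emission 540/590 nm. Values expressed as equivalence to Rose Bengal sodium.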

[12] = qHTS assay to test for compound auto fluorescence at 590 nm (red) in HepG2 cell free culture (AID 720684)
Method in brief: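 Auto fluorescence equivalency versus Rose Bengal sodium, red channel Ex/Em 540/590 nm; compounds in cell-free MEM/10% FBS; DMSO vehicle control.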

[13] = qHTS assay to test for compound auto fluorescence at 460 nm (blue) in HepG2 cell free culture (AID 720685)
Method in brief: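 Cell-free plates of MEM plus 10% FBS received 23 nL compound or DMSO vehicle; blue-channel (405/460 nm) intensity scored against triamterene as reference fluorophore.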

[14] = qHTS assay to test for compound auto fluorescence at 535 nm (green) in HepG2 cell free culture (AID 720686)
[15] = qHTS assay to test for compound auto fluorescence at 460 nm (blue) in HepG2 cells (AID 720687)
Method in brief: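 HepG2 cells in MEM with 10% FBS, attached overnight at 37 C, were exposed to compound or DMSO for 1 hr at 37 C, 5% CO2. Blue fluorescence was read at 405/460 nm, with triamterene as reference fluorophore.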

[16] = target: Glucocorticoid receptor (Homo sapiens) (UniProt P04150); assay: qHTS assay to identify small molecule agonists of the glucocorticoid receptor (GR) signaling pathway (AID 720691; active means well fitted activation curve with a large enough effect in the signal ratio in the repeat runs, not every such curve was filed as active; the % refers to the signal ratio)
Chain of Glucocorticoid receptor (Homo sapiens) (P04150 whole entry, looked up): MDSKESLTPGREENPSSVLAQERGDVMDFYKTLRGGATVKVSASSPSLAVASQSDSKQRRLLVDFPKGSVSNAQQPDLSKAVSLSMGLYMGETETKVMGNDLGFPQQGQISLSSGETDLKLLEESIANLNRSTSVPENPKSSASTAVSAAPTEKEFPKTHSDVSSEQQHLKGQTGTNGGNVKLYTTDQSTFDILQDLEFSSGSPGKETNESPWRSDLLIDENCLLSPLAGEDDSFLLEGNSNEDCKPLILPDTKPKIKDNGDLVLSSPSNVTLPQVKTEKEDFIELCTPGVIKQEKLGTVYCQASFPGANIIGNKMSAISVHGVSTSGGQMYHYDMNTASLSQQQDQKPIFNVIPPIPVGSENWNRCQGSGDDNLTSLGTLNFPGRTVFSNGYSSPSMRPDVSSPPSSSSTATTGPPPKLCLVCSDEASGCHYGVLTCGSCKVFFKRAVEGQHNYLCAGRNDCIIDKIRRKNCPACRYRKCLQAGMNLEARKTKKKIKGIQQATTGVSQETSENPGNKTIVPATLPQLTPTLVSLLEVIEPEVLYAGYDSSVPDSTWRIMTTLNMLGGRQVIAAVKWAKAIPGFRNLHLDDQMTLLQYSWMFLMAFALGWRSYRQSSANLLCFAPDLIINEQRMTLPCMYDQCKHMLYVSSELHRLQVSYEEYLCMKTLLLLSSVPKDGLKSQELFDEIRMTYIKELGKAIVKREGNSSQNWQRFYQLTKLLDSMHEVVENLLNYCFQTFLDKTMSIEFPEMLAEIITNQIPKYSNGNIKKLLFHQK
Method in brief: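 HeLa GR-bla reporter line; cells pre-incubated 4 h, compound in DMSO 18 h at 37 C; LiveBLAzer B/G FRET substrate 2 h RT; fluorescence intensity read-out.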

[17] = target: Glucocorticoid receptor (Homo sapiens) (UniProt P04150); assay: qHTS assay to identify small molecule antagonists of the glucocorticoid receptor (GR) signaling pathway (AID 720692; active means well fitted inhibition curve with a large enough effect in the signal ratio in the repeat runs, not every such curve was filed as active; the % refers to the signal ratio)
Method in brief: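 Read-out: beta-lactamase FRET substrate fluorescence, 2 h at room temperature, in HeLa cells stably carrying a GRE-driven bla reporter. Compounds were co-incubated with 5 nM dexamethasone agonist (final) for 18 h at 37 C.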

[18] = qHTS assay for small molecules that induce genotoxicity in human embryonic kidney cells expressing luciferase-tagged ATAD5 (AID 651632); further: nearly all actives have a fitted effect of over 15% in size
Method in brief: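 Luminescence read-out: after 16 hr compound exposure at 37C, ATAD5-luciferase HEK293T cells received Amplite, 30 min RT, then CCD imaging. A rise in signal marks genotoxic stress.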

[19] = qHTS assay for small molecules that induce genotoxicity in human embryonic kidney cells expressing luciferase-tagged ATAD5 - cell viability (AID 651634; calls by dose curve; further: nearly all actives have a fitted effect of over 25% in size)
Method in brief: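 HEK293T ATAD5-luc cells, 2,000/well; compound 15.5 hr, 37C/5% CO2; CellTiter-Fluor 30 min, 37C; fluorescence read.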

[20] = qHTS assay to test for compound auto fluorescence at 535 nm (green) in HepG2 cells (AID 720675)

Row | Compound | Potency [1] | Potency [2] | Potency [3] | Potency [4] | outcome [5] | outcome [6] | outcome [7] | outcome [8] | outcome [9] | outcome [10] | outcome [11] | outcome [12] | outcome [13] | outcome [14] | outcome [15] | Potency [16] | Potency [17] | Potency [18] | Potency [19] | outcome [20]
1 | ClC(Cl)Cl | inactive | inactive | inactive | inactive | inactive | inactive | inactive | inactive | inactive | inactive | inactive | inactive | inactive | inactive | inactive | inactive | inactive | – | – | –
2 | CCCNC(C)(C)COC(=O)c1ccccc1 | – | inactive | inactive | inactive | inactive | inactive | inactive | inactive | inactive | inactive | inactive | inactive | inactive | inactive | – | inactive | inactive | inactive | inactive | inactive
3 | CNCCC(Oc1ccccc1OC)c1ccccc1 (stereo not given) | – | inactive | inactive | inactive | inactive | inactive | inactive | inactive | inactive | inactive | inactive | inactive | inactive | inactive | – | – | – | inactive | inactive | inactive
4 | CCOc1ccccc1N | inactive | – | inactive | inactive | inactive | inactive | inactive | inactive | inactive | inactive | – | inactive | inactive | inactive | inactive | inactive | inactive | – | – | inactive
5 | CC(C)NC[C@@H](O)COc1cccc2ccccc12 | inactive | inactive | inactive | – | inactive | inactive | inactive | inactive | inactive | inactive | inactive | inactive | inactive | inactive | – | – | – | – | inactive | –
6 | O=c1oc2c(O)c(O)cc3c(=O)oc4c(O)c(O)cc1c4c23 | – | inactive | inactive | inactive | inactive | inactive | inactive | inactive | inactive | inactive | inactive | inactive | inactive | – | inactive | inactive | inactive | inactive | inactive | inactive
7 | O=C(C(Cl)Cl)N1CCOC12CCCCC2 | inactive | inactive | inactive | – | inactive | inactive | inactive | inactive | inactive | inactive | inactive | inactive | inactive | inactive | inactive | inactive | inactive | – | inactive | inactive
8 | Nc1ccc2ccccc2c1S(=O)(=O)O | inactive | inactive | inactive | inactive | – | inactive | inactive | inactive | inactive | inactive | inactive | inactive | – | inactive | inactive | inactive | – | – | inactive | –
9 | O=C1CCN(c2ccccc2)N1 | inactive | inactive | inactive | inactive | inactive | inactive | inactive | inactive | inactive | inactive | inactive | inactive | inactive | – | inactive | inactive | inactive | – | – | inactive
10 | C1CCOC1 | inactive | inactive | – | – | inactive | inactive | – | inactive | inactive | inactive | inactive | inactive | – | inactive | inactive | inactive | inactive | – | – | inactive
11 | O=C1CCC(C2CCCCC2)CC1 | inactive | inactive | inactive | inactive | – | inactive | inactive | inactive | inactive | inactive | inactive | inactive | inactive | inactive | inactive | inactive | inactive | – | inactive | inactive
12 | CN1CCN(c2c(F)cc3c(=O)c(C(=O)O)cn(CCF)c3c2F)CC1 | inactive | inactive | inactive | inactive | inactive | inactive | inactive | inactive | inactive | inactive | inactive | inactive | inactive | inactive | inactive | inactive | inactive | – | – | inactive
13 | CC(C)Nc1nc(N)nc(Cl)n1 | inactive | – | inactive | inactive | inactive | inactive | inactive | inactive | inactive | inactive | – | inactive | inactive | inactive | – | inactive | inactive | – | inactive | inactive
14 | C1CSCCS1 | inactive | inactive | inactive | inactive | inactive | inactive | inactive | inactive | inactive | inactive | – | inactive | inactive | inactive | inactive | inactive | inactive | – | – | inactive
15 | CN(CC1(C)CCCO1)S(=O)(=O)c1ccc(Cl)c(S(N)(=O)=O)c1 (stereo not given) | inactive | inactive | inactive | inactive | inactive | inactive | inactive | inactive | inactive | inactive | – | inactive | inactive | inactive | inactive | – | – | – | inactive | inactive
16 | CCOC(=O)c1ccccc1O | inactive | inactive | inactive | inactive | inactive | inactive | – | inactive | inactive | inactive | inactive | inactive | inactive | inactive | – | inactive | inactive | – | inactive | inactive
17 | CO[Si](C)(C)OC | inactive | inactive | inactive | – | inactive | inactive | inactive | inactive | inactive | inactive | – | inactive | inactive | – | – | inactive | inactive | – | inactive | inactive
18 | CC[C@H]1CC[C@H](NCc2cc3c(cc2OC)[C@H]2C[C@H]2C(=O)N3C)[C@H](c2ccccc2)N1 | 6.86 µM (active) | – | inactive | inactive | – | inactive | inactive | inactive | inactive | inactive | inactive | inactive | inactive | – | inactive | inactive | inactive | – | – | inactive
19 | COC(=O)c1ccc(OC)cc1 | inactive | – | inactive | inactive | inactive | inactive | inactive | inactive | inactive | inactive | inactive | inactive | inactive | inactive | inactive | inactive | inactive | – | inactive | –
20 | CC(C)NCC(O)COc1ccc(CCOCC2CC2)cc1 (stereo not given) | inactive | – | inactive | inactive | inactive | inactive | inactive | inactive | inactive | inactive | inactive | inactive | – | inactive | – | inactive | inactive | – | inactive | inactive
21 | NCCCN1CCN(CCCN)CC1 | inactive | inactive | inactive | inactive | inactive | inactive | – | inactive | inactive | inactive | inactive | inactive | – | inactive | inactive | inactive | inactive | – | inactive | –
22 | C=CCCC=C | inactive | inactive | inactive | – | – | inactive | inactive | inactive | inactive | inactive | inactive | inactive | – | inactive | inactive | – | – | – | inactive | inactive
23 | CC(=O)OC1C2(C)CCC(C2)C1(C)C (stereo not given) | – | inactive | inactive | inactive | inactive | inactive | – | inactive | inactive | inactive | inactive | inactive | inactive | inactive | inactive | inactive | – | – | – | –
24 | CCOC(=O)COc1ccc2c(c1)CC(NCC(O)c1cccc(Cl)c1)CC2 (stereo not given) | – | – | inactive | – | inactive | inactive | – | inactive | inactive | inactive | inactive | inactive | inactive | inactive | – | – | – | inactive | inactive | inactive
25 | CCCCCCCCc1ccc(S(=O)(=O)O)cc1 | – | – | inactive | – | inactive | inactive | – | inactive | inactive | inactive | inactive | inactive | – | inactive | inactive | inactive | inactive | inactive | inactive | inactive
26 | Clc1cccc(-c2cc(Cl)cc(Cl)c2)c1 | – | – | inactive | – | inactive | inactive | inactive | inactive | inactive | inactive | – | inactive | inactive | – | – | – | – | inactive | inactive | inactive
27 | CCCCCCOc1ccc(N)cc1 | – | inactive | inactive | – | inactive | inactive | inactive | inactive | inactive | inactive | – | inactive | inactive | – | inactive | inactive | – | – | inactive | inactive
28 | O=C(O)CN(CCN(CC(=O)O)CC(=O)O)CCN(CC(=O)O)CC(=O)O | – | inactive | inactive | inactive | – | inactive | – | inactive | inactive | inactive | – | inactive | inactive | inactive | inactive | inactive | – | – | inactive | inactive
